Values joined by “and” are separate entries in the source; they are usually repeats but may differ in a detail not shown here. Identical values can stand only once. Unmarked numbers belong to inactive results. Results filed as inconclusive are left out. Active and inactive are the calls of the source. Unless noted, calls come from the whole dose curve; as a rule, active = well fitted curve in the direction sought with a large enough effect; inconclusive = small, poorly fitted or top-dose-only effect, or another doubt; inactive = no such curve, though single readings can be large; an effect the other way counts as inactive or inconclusive.

A short description of experiment [1]: Cell Viability - BJ (AID 421; calls by dose curve;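 note: potency is the fitted concentration of half-maximal effect; cells exposed to compound for 40 hours at 37 °C before readout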). Particulars: BJ fibroblast viability, qHTS. A digest of the protocol: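 Quantitative HTS: ATP depletion in BJ cells after 40 hr compound exposure in complete culture medium, detected with CellTiter-Glo; AC50 from standard Hill fits.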
Background: In qHTS, concentration-response curves come from the screen itself.

Experiment [2] can be described thus: Cellular Toxicity (caspase-3) HUV-EC-C (AID 656). The conditions noted are these: HUV-EC-C cells, caspase-3 activation (apoptosis), vehicle = 0, 100 µM tamoxifen = 100%; series mostly up to 92.2 µM. A digest of the protocol: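 Luminescent Caspase-Glo 3/7 readout after 16 h, 37 °C compound exposure of HUV-EC-C endothelial cells, 1000 per well, complete medium. AC50 derived by Hill fitting, with DMSO as baseline and 100 uM tamoxifen as full activation.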

Experiment [3] in a line: Cellular Toxicity (caspase-3) MRC-5 (AID 659). Particulars: MRC-5 cells, luminescence, normalized: DMSO 0%, 10 µM staurosporine 100%; series mostly up to 91.7 µM. A digest of the protocol:
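Concentration-dependent caspase 3/7 activation is measured in human normal lung fibroblasts (MRC-5) following 16-hour treatment. AC50 values come from standard Hill-equation modeling of luminescence normalized to DMSO and 10 uM staurosporine.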

The nature of experiment [4]: Cellular Toxicity (caspase-3) Mesangial (AID 660).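 Note: combined caspase 3 and 7 activity read by Caspase-Glo luminescence; cells exposed to compound for 16 h before the caspase read.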 The conditions noted are these: mesangial cells, normalized: DMSO 0%, 100 µM tamoxifen 100%; series mostly up to 91.7 µM. A digest of the protocol:
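Mesangial cells, 1000/well, 5 h settle at 37 °C; compound 16 h, 37 °C; Caspase-Glo 3/7 reagent 20 min RT; luminescence. Norm.: DMSO = 0%, tamoxifen 100 uM = 100%. AC50, Hill fit.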

Experiment [5] in a line: Cellular Toxicity (caspase-3) SK-N-SH (AID 661). Particulars: SK-N-SH caspase-3 activation, qHTS; series mostly up to 91.7 µM. A digest of the protocol:
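Human neuroblastoma SK-N-SH, 1500 cells/well, 5 hr pre-incubation, then compound 16 hr, 37 °C. Caspase-Glo 3/7 reagent, 1 hr RT, luminescence. Norm. to DMSO/10 uM staurosporine; Hill-fit AC50.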

Experiment [6] in a line: Cellular Toxicity (caspase-3) Hek293 (AID 664).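 Note: cells exposed to compound for 16 h at 37 °C before readout.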 The conditions noted are these: HEK293 caspase-3 activation, DMSO = 0%, 100 µM tamoxifen = 100%; at 92.2 µM (top of the series). A digest of the protocol: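 Cells plated, 5 hr at 37 °C; compounds added; 16 hr at 37 °C; Caspase-Glo 3/7 reagent, 20 min RT; luminescence read. Activation expressed relative to DMSO and 100 uM tamoxifen, AC50 by Hill model.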

A short description of experiment [7]: Cellular Toxicity (caspase-3) NIH 3T3 (AID 666).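 Note: caspase signal read after 16 h compound exposure; 0% = DMSO basal and 100% = 100 µM tamoxifen stimulation.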 Particulars: NIH 3T3 caspase-3 activation, apoptosis/toxicity; series mostly up to 92.2 µM. A digest of the protocol: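 Luminescence from aminoluciferin released by caspase-3/7 cleavage of a peptide substrate served as read-out. Mouse fibroblast NIH 3T3 cells were exposed to compounds over a concentration range for 16 hours, and AC50 values came from standard Hill modelling.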

Experiment [8] has as its target Cytochrome P450 3A4 (Homo sapiens) (UniProt P08684). As to the kind of experiment: qHTS Assay for Inhibitors and Substrates of Cytochrome P450 3A4 (AID 884). Note: nearly all actives have a fitted effect of over 50% in size. Note: potency is the fitted concentration of half-maximal effect. The conditions noted are these: recombinant CYP3A4, Luciferin-PPXE luminescence; series mostly up to 57.1 µM. A digest of the protocol: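 20 nM human CYP3A4 with 25 uM Luciferin-PPXE (at KM) in 200 mM KPO4, preincubated 10 min with compound; NADPH regeneration started a 60 min RT reaction. Luciferin detected by luminescence, normalized to 57 uM ketoconazole as full inhibition.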

A short description of experiment [9]: MultiTox-Fluor Cytotoxicity Assay - LYMP1-001 - Dead Cells (AID 946).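 Note: 0% = DMSO and 100% = tetraoctylammonium bromide.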 The conditions noted are these: LYMP1-001 lymphoblastoid cells, dead-cell protease fluorescence; series mostly up to 92.2 µM. A digest of the protocol:
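In this qHTS, 15 uM tetraoctylammonium bromide defined 100% and DMSO defined basal activity. Lymphoblastoid cells (LYMP1-001, 2500 per well) received compound for 16 hr at 37 C before a fluorogenic dead-cell substrate readout at 485/520 nm.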

Experiment [10] is described as follows: Cell Viability - LYMP1-002 - Assay at 16 hr (AID 948).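 Note: 0% = DMSO alone and full effect = 92 µM tetraoctylammonium bromide.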 The conditions noted are these: LYMP1-002 lymphoblastoid cell viability; series mostly up to 92.2 µM. A digest of the protocol:
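ATP luminescence (CellTiter-Glo) was measured after 16 hr compound exposure at 37 C of 2500 lymphoblastoid LYMP1-002 cells per well. Concentration-response curves were fitted with the Hill equation to give AC50.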

The nature of experiment [11]: MultiTox-Fluor Cytotoxicity Assay - LYMP1-003 - Live Cells (AID 962).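 Note: cells exposed to compound for 16 hours at 37 °C; 0% = DMSO only and full loss = 92 µM tetraoctylammonium bromide; cytotoxic hits lower the live-cell protease signal.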 Particulars: LYMP1-003 lymphoblastoid cells, MultiTox-Fluor live-cell protease fluorescence; series mostly up to 92.2 µM. A digest of the protocol: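 qHTS, 1536-well; 2500 cells/well LYMP1-003; 5 hr 37 C settle; cpd 16 hr 37 C; MultiTox-Fluor reagent 60 min RT; live-cell protease fluor. 405/510; Hill-fit AC50; tetraoctylammonium bromide pos. ctrl.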

A short description of experiment [12]: Cell Viability - LYMP2-003 (AID 965).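 Note: cells exposed to compounds for 24 h before reading; 0% = DMSO only and full effect = 92 µM tetraoctylammonium bromide; nearly all actives have a fitted effect of over 50% in size.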 Particulars: LYMP2-003 lymphoblastoid cell viability; series mostly up to 92.2 µM. A digest of the protocol: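 CellTiter-Glo luminescence quantified ATP loss after 24 h compound treatment of LYMP2-003 lymphoblastoid cells at 37 C. Titration series were fitted with the standard Hill equation to give AC50.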
Experiment [13] in a line: Cell Viability - LYMP2-026 (AID 989). Note: % is set by controls: 0 for no effect and ±100 for the full control effect; nearly all actives have a fitted effect of over 50% in size. Particulars: LYMP2-026 lymphoblastoid cell viability, qHTS; series mostly up to 92.2 µM. A digest of the protocol: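 Luminescent ATP signal (CellTiter-Glo, 30 min room temperature) measures viable lymphoblastoid cells after 24 hr compound treatment at 37 C. Decreased ATP reflects acute toxicity; AC50 values come from Hill-equation modeling.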

Experiment [14] in a line: qHTS Assay for Identification of Small Molecule Inducers of Hypoxia Response (AID 2120; active = well fitted curve in the direction sought with a large enough effect in the signal ratio, with a control signal flat, not every such curve was filed as active; the % refers to the signal ratio; note: 0% is about no effect). The conditions noted are these: hypoxia response reporter cells, beta-lactamase ratio readout; series mostly up to 104 µM. A digest of the protocol: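 ME-180 HRE-bla cells plated in Opti-MEM/0.5% dialyzed FBS, rested 4-5 h, then dosed with compound titrations by pin tool. After 17 h at 37 degrees C, CCF4 dye loaded 2.5 h at RT; 460/530 nm ratio gave %Activity and AC50.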

Experiment [15] in a line: qHTS assay for environmental chemicals that activate the Aryl hydrocarbon Receptor (AhR) signaling pathway (AID 651777). Note: % of control where 0% means no effect; nearly all actives have a fitted effect of over 15% in size. The conditions noted are these: 1A2-DRE human hepatoma cells, luciferase, 24 h; activation: stronger effect = higher value. A digest of the protocol:
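Luminescence (One-Glo, 30 min, room temperature) reports AhR-driven luciferase in stably transfected human hepatoma cells bearing DRE and CYP1A2 promoter. Cells (1,200/well) were treated with compound for 24 hr at 37 C in qHTS format.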

Experiment [16] addresses Peroxisome proliferator-activated receptor alpha (Homo sapiens) (UniProt Q07869). The experiment is described as follows: qHTS assay for small molecule agonists of the peroxisome proliferator-activated receptor alpha (PPARalpha) signaling pathway (AID 651778). Note: % of control where 0% means no effect. Particulars: PathHunter PPARalpha complementation, chemiluminescence, 6 h; stronger effect = higher value. A digest of the protocol:
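Chemiluminescence from complemented enzyme reported PPARalpha activation in cells after 6 hr of compound treatment at 37 C. The detection reagent was incubated for 60 min at room temperature, and compounds were scored as agonists.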

Experiment [17] is described as follows: qHTS assay for small molecule agonists of the antioxidant response element (ARE) signaling pathway measured by Nrf2-dependant transcriptional activity - cell viability counter screen (AID 720653; active = well fitted curve in the direction sought with a large enough effect in the repeat runs; an effect the other way counts as inactive or inconclusive; note: % is set by controls: 0 for no effect and ±100 for the full control effect). The conditions noted are these: ARE-bla HepG2 viability, CellTiter-Glo ATP luminescence, 16 h; stronger effect = lower value. A digest of the protocol:
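Cytotoxicity counter screen: intracellular ATP quantified by CellTiter-Glo luminescence in the same ARE-bla HepG2 plates, after 16 h compound exposure and a 2 h beta-lactamase substrate step.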

Experiment [18] in a line: qHTS assay for cell viability of the p53RE-bla HCT-116 cell line (AID 743292). Note: % is set by controls: 0 for no effect and ±100 for the full control effect; nearly all actives have a fitted effect of over 55% in size. The conditions noted are these: p53RE-bla HCT-116 viability, ATP luminescence, 16 h; series mostly up to 95 µM. A digest of the protocol: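 ATP-based luminescent viability (CellTiter-Glo, 30 min RT) after 16 h compound treatment at 37 C of p53RE-bla HCT-116 cells, seeded at 4,000 cells/well and rested 5 h before dosing.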

Experiment [19] can be described thus: Cell Viability - LYMP1-002 - Assay at 40 hr (AID 994).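 Note: 0% = DMSO only and full inhibition = 92 µM tetraoctylammonium bromide; nearly all actives have a fitted effect of over 60% in size.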 Particulars: LYMP1-002 lymphoblastoid cell viability; series mostly up to 92.2 µM. A digest of the protocol: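 Luminescent ATP signal served as the viability readout, with decreases taken as toxicity. Cells were treated with compounds across a concentration range for 40 hours at 37 C, and AC50 values came from standard Hill modeling.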

Chain of Cytochrome P450 3A4 (Homo sapiens) (P08684 whole entry, looked up): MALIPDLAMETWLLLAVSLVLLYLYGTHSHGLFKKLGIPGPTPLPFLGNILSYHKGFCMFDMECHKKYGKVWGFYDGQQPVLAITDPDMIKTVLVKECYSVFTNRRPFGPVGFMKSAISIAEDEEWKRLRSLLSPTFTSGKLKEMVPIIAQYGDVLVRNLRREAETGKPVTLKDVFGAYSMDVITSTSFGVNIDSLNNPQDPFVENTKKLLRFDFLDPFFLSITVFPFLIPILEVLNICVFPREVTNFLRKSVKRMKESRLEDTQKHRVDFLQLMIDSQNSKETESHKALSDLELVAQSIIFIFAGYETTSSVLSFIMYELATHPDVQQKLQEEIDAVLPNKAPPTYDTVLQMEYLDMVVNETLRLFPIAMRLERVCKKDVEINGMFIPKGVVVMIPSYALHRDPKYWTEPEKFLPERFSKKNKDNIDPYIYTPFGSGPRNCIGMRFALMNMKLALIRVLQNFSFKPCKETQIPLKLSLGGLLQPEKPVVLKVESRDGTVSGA
Chain of Peroxisome proliferator-activated receptor alpha (Homo sapiens) (Q07869 whole entry, looked up): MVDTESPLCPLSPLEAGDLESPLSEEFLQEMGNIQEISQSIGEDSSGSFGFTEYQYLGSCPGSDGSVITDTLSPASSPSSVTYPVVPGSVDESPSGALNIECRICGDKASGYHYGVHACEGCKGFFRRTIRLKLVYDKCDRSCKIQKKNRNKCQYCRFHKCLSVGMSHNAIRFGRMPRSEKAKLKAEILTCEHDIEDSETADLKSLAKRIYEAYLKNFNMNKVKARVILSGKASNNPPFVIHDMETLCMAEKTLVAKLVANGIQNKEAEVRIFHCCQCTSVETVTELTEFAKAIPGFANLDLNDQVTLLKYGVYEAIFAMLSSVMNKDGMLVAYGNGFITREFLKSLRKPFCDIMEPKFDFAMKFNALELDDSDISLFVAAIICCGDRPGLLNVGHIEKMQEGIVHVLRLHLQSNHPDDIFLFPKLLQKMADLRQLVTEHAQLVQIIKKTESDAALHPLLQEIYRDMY

Take `Cc1cccc(N)c1C`: in experiment [1], the Potency was above 92 µM. Besides, the outcome in experiment [2], in experiment [3], in [4], in experiment [9], in experiment [10] and in [11] was inactive. Further, the Potency entry in [5], in [7], in experiment [8], in experiment [12], in [13] and in experiment [14] was “inactive” throughout. Moreover, the Potency result in [18] is “inactive”. Also, the caspase-3 activation in [6] is 1.27%. Also, in [15], the activation is 0.811%. In addition, the results for the max response in experiment [16] and in experiment [17] were -1.4% and 1.88%, respectively.

As for `CC(C)(COCC1CO1)COCC1CO1` (configuration not stated), in [1], the Potency is above 92 µM. The result in experiment [2], in experiment [3], in experiment [4], in [9], in experiment [10] and in [11] was inactive. Besides, the Potency result in [5], in experiment [7], in [8], in experiment [12], in experiment [13] and in experiment [19] was “inactive” each time. The Potency entry in [14] and in experiment [18] was “inactive” each time. In addition, the caspase-3 activation in experiment [6] is 0.0543%. In addition, the activation in experiment [15] was -0.0471%. The max response in [16] is -0.497%; in experiment [17], 1.11%.

In the case of `CC[N+](=O)[O-]`, the Potency in experiment [1] was above 92 µM. Further, the call in [2], in [3], in experiment [4], in experiment [9], in experiment [10] and in experiment [11] was inactive. For the same molecule, the Potency result in experiment [5], in experiment [7], in experiment [8], in [12], in [13] and in experiment [19] was “inactive” throughout. The Potency entry in [14] and in experiment [18] was “inactive” throughout. The caspase-3 activation in experiment [6] is 3.71%. Also, in experiment [15], the activation was -0.343%. For the same molecule, the results for the max response in experiment [16] and in experiment [17] were 1.55% and 9.27%, respectively.

With `Nc1ccc(Cc2ccc(N)c(Cl)c2)cc1Cl`, the Potency in experiment [1] was above 92 µM; in experiment [8], 5.01 µM (active). Moreover, the molecule was called inactive in experiment [2], in experiment [3], in [4], in [9], in [10] and in experiment [11]. In addition, the Potency result in experiment [5], in experiment [7], in experiment [12], in experiment [13], in [19] and in experiment [14] was “inactive” throughout. Also, the Potency entry in experiment [18] is “inactive”. Also, the caspase-3 activation in experiment [6] is 1.19%. Also, the activation in experiment [15] is 3.75%. Also, the max response in [16] is 2.66%; in experiment [17], -8.13%.

On to `Brc1ccc(Oc2ccc(Br)cc2Br)c(Br)c1`, for which the Potency in experiment [1] is above 92 µM. Moreover, the molecule was classed as inactive in experiment [2], in experiment [3], in experiment [4], in experiment [9], in experiment [10] and in experiment [11]. Besides, the Potency entry in experiment [5], in experiment [7], in experiment [8], in experiment [12], in [13] and in experiment [19] was “inactive” throughout. The Potency result in [14] is “inactive”. The caspase-3 activation in experiment [6] was 19.3%. Further, in experiment [15], the activation is 7.07%. The max response in experiment [16] is 6.57%; in [17], -0.481%.

On to `Cc1ccc(OP(=O)(Oc2ccc(C)cc2)Oc2ccc(C)cc2)cc1`, for which the Potency is above 92 µM in experiment [1] and 7.94 µM (active) in experiment [8]. Also, the molecule was called inactive in experiment [2], in experiment [3], in experiment [4], in experiment [9], in [10] and in experiment [11]. For the same molecule, the Potency entry in experiment [5], in experiment [7], in experiment [12], in experiment [13], in experiment [19] and in experiment [14] was “inactive” each time. Besides, the Potency result in experiment [18] was “inactive”. Besides, in experiment [6], the caspase-3 activation was 2.34%. Besides, in [15], the activation was 5.07% and 5.6%. Moreover, the max response in [16] is -4.04% and -0.382%; in experiment [17], -0.985% and -5.89%.

Values taken from PubChem BioAssay (NCATS).
